Results on 27 compounds are retold here after PubChem BioAssay.

In general, AC50 refers to the midpoint of the concentration-response curve, whichever way the signal moves. Usually IC50 stands for the concentration at which inhibition is half-maximal.

Results filed as inconclusive are left out. Calls of active or inactive are those of the source. Unless noted, cut-off not given; nearly all actives show AC50 up to about 26 µM.

A short description of assay [1]: growth inhibition of DIPG glioma cells, dose response, cell-based, SU-DIPG-XVII, MIPE5.0, CellTiter-Glo, qHTS (AID 1347060).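 On AC50: cells exposed to compound for 48 hours before viability readout.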 The following applies: SU-DIPG-XVII viability, CellTiter-Glo ATP luminescence. For orientation: In ATP-based viability assays light output follows the ATP content of the culture.
Assay [2] can be described thus: growth inhibition of DIPG glioma cells, dose response, cell-based, SU-DIPG-XIII, MIPE5.0, CellTiter-Glo, qHTS (AID 1347064; cut-off not given, nearly all actives have AC50 up to about 23 µM;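 on AC50: cells exposed to compound for 48 hours before the viability read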). The following applies: SU-DIPG-XIII viability, CellTiter-Glo ATP luminescence.
The nature of assay [3]: viability loss in pontine glioma line – cell-based, SU-DIPG-XXV, MIPE5.0, CellTiter-Glo, qHTS, dose response (AID 1347065).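 Further: cells exposed to compound for 48 hours before ATP readout.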 Particulars: CellTiter-Glo ATP luminescence.
Assay [4] in a line: JHH-DIPG-1 glioma cell viability, MIPE5.0 library, CellTiter-Glo luminescence, qHTS (AID 1347067).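 Further: cells exposed to compound for 48 hours before readout.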 Particulars: JHH-DIPG-1 glioma viability, CellTiter-Glo ATP luminescence.
A short description of assay [5]: SU-DIPG-XXV glioma cell viability, MIPE5.0 library, qHTS (AID 1347068; cut-off not given, nearly all actives have IC50 up to about 30 µM;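 on IC50: cells exposed to compound for 48 hours before viability readout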).

For the compound `CCc1nc(C(N)=O)c(Nc2ccc(N3CCC(N4CCN(C)CC4)CC3)c(OC)c2)nc1NC1CCOCC1`, the AC50 in assay [1] was 2.35 µM (active); in assay [2], 1.18 µM (active); in assay [3], 0.833 µM (active); in assay [4], 0.934 µM (active).

As to `CC(C)n1ncnc1-c1cn2c(n1)-c1ccc(O[C@@H](C)C(N)=O)cc1OCC2`, the values for the AC50 in assay [1], in assay [2] and in assay [3] were 1.32 µM (active), 1.05 µM (active) and 0.59 µM (active), respectively.

With `O=c1cc(N2CCOCC2)oc2c(-c3ccc4c(c3)OCCO4)csc12`, the AC50 was 5.25 µM (active) in assay [1], 6.61 µM (active) in assay [2], 8.33 µM (active) in assay [3] and 7.42 µM (active) in assay [4].

For the compound `CCN(CC)CCNC(=O)c1c(C)[nH]c(/C=C2/C(=O)Nc3ccc(-c4csc(-c5ccccc5)n4)cc32)c1C`, the AC50 in assay [1] was 3.32 µM (active); in assay [2] it was 2.95 µM (active); in assay [3] it was 4.68 µM (active); in assay [4], 2.95 µM (active).

As for `CCN1CCN(Cc2ccc(NC(=O)Nc3ccc(Oc4cc(NC)ncn4)cc3)cc2C(F)(F)F)CC1`, the concentration at half-maximal activity (AC50) in assay [1] is 7.42 µM (active); in assay [2], 3.32 µM (active); in assay [3], 10.5 µM (active); in assay [4] it was 3.72 µM (active). In assay [5], the IC50 was 7.42 µM (active).

Take `COc1ccc(S(=O)(=O)NCc2ccc(C(=O)NCCc3ccc(Cl)cn3)cc2)cc1`: the outcome in assay [1], in assay [2], in assay [3] and in assay [4] was inactive.

Turning to `CC#CC(=O)N1CCC[C@H]1c1nc(-c2ccc(C(=O)Nc3ccccn3)cc2)c2c(N)nccn12`, the outcome in assay [1], in assay [2], in assay [3] and in assay [4] was inactive.

Turning to `O=C(/C=C\n1cnc(-c2cc(C(F)(F)F)cc(C(F)(F)F)c2)n1)NNc1ccccn1`, the AC50 in assay [1] is 2.95 µM (active); in assay [2], 0.295 µM (active); in assay [3] it was 5.25 µM (active); in assay [4], 13.2 µM (active).

Take `CC[C@@H](C)Nc1cc(C(=O)NC2CC3CC[C@@H](C2)N3c2ccc(C(=O)C3CC3)cn2)c(C)cc1C(N)=O` (some centres not stated): the AC50 in assay [1] is 0.118 µM (active); in assay [2] it was 0.166 µM (active); in assay [3] it was 0.0934 µM (active); in assay [4], 0.148 µM (active).

Take `NS(=O)(=O)Oc1ccc2c3c(c(=O)oc2c1)CCCCC3`: the compound was called inactive in assay [1], in assay [2], in assay [3] and in assay [4].

As for `O=C(Nc1ccc2[nH]nc(-c3ccncc3)c2c1)[C@@H]1CCN(CC(=O)N2CCN(c3ccc(-c4ncccn4)cc3)CC2)C1`, the AC50 is 1.05 µM (active) in assay [1], 1.48 µM (active) in assay [2], 1.05 µM (active) in assay [3] and 0.525 µM (active) in assay [4].

Regarding `O=C(COCC(=O)N1CCN(C(c2ccccc2)c2ccccc2)CC1)Nc1ccc(Cl)cc1C(=O)O`, the outcome in assay [1], in assay [2], in assay [3], in assay [4] and in assay [5] was inactive.

On to `Cc1cc(C(=O)Nc2cc(Nc3ccc4c(/C=C/c5ccccn5)n[nH]c4c3)ccc2F)n(C)n1`, for which the AC50 is 8.33 µM (active) in assay [1], 7.42 µM (active) in assay [2], 3.72 µM (active) in assay [3] and 16.6 µM (active) in assay [4].

Regarding `CCc1cc2c(c(OCC(F)(F)F)c(C(=O)NC3CCN(C(=O)CO)CC3)n2C)c(=O)n1CC(=O)c1ccccc1`, the compound was classed as inactive in assay [1], in assay [2], in assay [3] and in assay [4].

On to `O=C(NCc1ccc(S(=O)(=O)c2cccc(C(F)(F)F)c2)cc1)c1cnc2[nH]ncc2c1`, for which the concentration at half-maximal activity (AC50) in assay [1] was 0.0263 µM (active); in assay [2], 0.0118 µM (active); in assay [3] it was 0.0166 µM (active); in assay [4] it was 0.0148 µM (active).

Consider `O=C(NCC(=O)N1CCCC1)Nc1ccc2cnccc2c1`, for which the result in assay [1], in assay [2], in assay [3], in assay [4] and in assay [5] was inactive.

Regarding `O=C(c1ccc(Nc2nc(C3CC3)cn3c(-c4cn[nH]c4)cnc23)c(F)c1)N1CCOCC1`, the AC50 was 5.25 µM (active) in assay [1], 5.9 µM (active) in assay [2], 3.72 µM (active) in assay [3] and 2.63 µM (active) in assay [4].

With `COc1cc(OC)cc(N2CCN(C(=O)Nc3nc4cc(F)ccc4nc3OC)CC2)c1`, the AC50 in assay [1] was 0.833 µM (active); in assay [2], 2.63 µM (active); in assay [3], 1.48 µM (active); in assay [4], 1.32 µM (active).

For the compound `CC1(C)OCCn2c1nc1c(N3CCOCC3)nc(-c3cnc(N)nc3)nc12`, the AC50 was 3.72 µM (active) in assay [1], 1.86 µM (active) in assay [2], 1.48 µM (active) in assay [3] and 1.32 µM (active) in assay [4].

Consider `CC(C)NC(=O)C1CCC(n2c(NC(=O)c3ccc(F)cc3)nc3ccc(CN4CCC(C(C)(C)O)CC4)cc32)CC1` (configuration not stated), for which the values for the AC50 in assay [1], in assay [2] and in assay [3] were 9.1 µM (active), 7.23 µM (active) and 6.45 µM (active), respectively. Moreover, the call in assay [4] was inactive.

For `CN1C/C=C/CCOc2cccc(c2)-c2ccnc(n2)Nc2cccc(c2)C1`, the AC50 is 0.0833 µM (active) in assay [1], 0.132 µM (active) in assay [2], 0.0934 µM (active) in assay [3] and 0.166 µM (active) in assay [4].

For the compound `O=C(/C=C\n1cnc(-c2cc(C(F)(F)F)cc(C(F)(F)F)c2)n1)N1CC(F)(F)C1`, the AC50 in assay [1] was 1.18 µM (active); in assay [2] it was 2.63 µM (active); in assay [3], 13.2 µM (active); in assay [4] it was 9.34 µM (active).

With `CCN(CC)CCNc1ccc(C)c2sc3ccccc3c(=O)c12`, the AC50 is 13.2 µM (active) in assay [1], 20.9 µM (active) in assay [2], 16.6 µM (active) in assay [3] and 18.6 µM (active) in assay [4].

Regarding `CCNC(=O)C#Cc1ccc2c(C(=Nc3ccc(CN(C)C)cc3)c3ccccc3)c(O)[nH]c2c1`, the concentration at half-maximal activity (AC50) in assay [1] is 0.162 µM (active); in assay [2], 0.574 µM (active); in assay [3] it was 0.0723 µM (active); in assay [4], 0.288 µM (active). In addition, the IC50 in assay [5] was 0.811 µM (active).

For the compound `CNS(=O)(=O)Nc1nccc(Cc2c(C)c3ccc(Oc4ncccn4)cc3oc2=O)c1F`, the AC50 in assay [1] was 1.48 µM (active); in assay [2], 1.18 µM (active); in assay [3] it was 2.35 µM (active); in assay [4], 1.05 µM (active).

In the case of `N#Cc1ccnc(Nc2cc(C3CCN(C4COC4)CC3)cc(N3CCC(F)(F)C3)n2)c1`, the AC50 in assay [1] is 2.63 µM (active); in assay [2] it was 5.25 µM (active); in assay [3] it was 1.48 µM (active); in assay [4] it was 5.9 µM (active). The IC50 in assay [5] was 11.8 µM (active).

As for `CCOC(=N)c1nc2ccc3ncnc(Nc4cc(F)c(F)cc4Cl)c3c2s1`, the AC50 in assay [1] is 16.6 µM (active); in assay [2], 16.6 µM (active); in assay [3], 11.8 µM (active); in assay [4], 14.8 µM (active).
